# Most compounds without a hit are left out; they make up all but 4.7% or so of the library.
# D1 potentiator: Potentiators of Human D1 Dopamine Receptor: qHTS; D(1A) dopamine receptor (Homo sapiens), P21728; HEK293 TREx D1 cells, calcium flux, dopamine EC20 potentiation; potentiation, % at 10 µM; 360,000 tested, 0.036% active; in the data active = potentiation above about 30%; also: 0% is about no effect
# Target sequence (P21728 whole entry, looked up): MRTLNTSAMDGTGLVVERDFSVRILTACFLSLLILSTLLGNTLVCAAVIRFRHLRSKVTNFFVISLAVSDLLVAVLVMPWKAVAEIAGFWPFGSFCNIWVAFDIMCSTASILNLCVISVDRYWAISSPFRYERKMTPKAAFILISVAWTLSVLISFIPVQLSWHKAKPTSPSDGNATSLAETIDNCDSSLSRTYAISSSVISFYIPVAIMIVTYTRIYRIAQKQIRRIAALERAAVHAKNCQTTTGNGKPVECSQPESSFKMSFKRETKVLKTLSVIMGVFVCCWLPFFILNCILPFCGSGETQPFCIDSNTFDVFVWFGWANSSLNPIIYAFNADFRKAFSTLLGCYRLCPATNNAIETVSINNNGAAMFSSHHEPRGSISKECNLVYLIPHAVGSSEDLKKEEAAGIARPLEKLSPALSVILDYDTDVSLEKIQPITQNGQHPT
# D1 antag: Antagonist of Human D 1 Dopamine Receptor: qHTS; 360,000 tested, 3.2% active; activity change, negative = inhibition, % at 10 µM; HEK293 TREx D1 cells, calcium flux, dopamine EC80; stronger effect = lower value; AID 504652, 2011; in the data active = activity change below about -30%; also: % is scaled to controls: 0 for no effect and ±100 for the full control effect
#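 Tetracycline-induced HEK293 T-REx cells with force-coupled D1 receptor were loaded with a no-wash calcium dye. Compound was added after a 10 s baseline and read kinetically for 180 s; EC80 dopamine was then added and calcium flux followed another 180 s.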
# TRHR PAM: qHTS for Small Molecule Agonists and Allosteric Enhancers of Human TRH Receptor: Primary Screen for Enhancers. TRHR cells, fluo-8 calcium fluorescence, EC20 TRH enhancement. enhancement, % at 2 µM. Thyrotropin-releasing hormone receptor (Homo sapiens), P34981. AID 493056, 2011. 360,000 tested, 0.66% active; in the data active = enhancement above about 30%; also: 0% is about no effect
#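 Enhancer read-out: after compound pinning and an initial kinetic agonist-mode read, an EC20 of TRH (10 nM final) was injected and fluo-8 calcium signal (Ex 480/Em 530) followed at 1 s/cycle for 100 cycles in TRHR-expressing cells.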
# TRHR agonist: qHTS for Small Molecule Agonists and Allosteric Enhancers of Human TRH Receptor: Primary Screen for Agonists; TRHR cells, calcium flux fluo-8, FDSS agonist mode; activation, % at 2 µM; 360,000 tested, 0.18% active; also: 0% is about no effect
#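 TRHR-expressing cells loaded with fluo-8 calcium dye; 23 nL library compound pin-transferred, kinetic FDSS fluorescence (Ex 480/Em 530) recorded about 180 s for agonist-induced calcium release, before a 10 nM TRH EC20 addition for potentiator mode.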
# D1 agonist: Allosteric Agonists of the Human D1 Dopamine Receptor: qHTS; D(1A) dopamine receptor (Homo sapiens), P21728; HEK293 T-REx D1 cells, calcium flux, agonist mode; activation, % at 2 µM; 360,000 tested, 1% active; also: 0% is about no effect
#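 Inducible HEK293 T-REx D1 cells, force-coupled to calcium signalling, were plated at 4000 cells/well with tetracycline and held overnight at 30 C. After no-wash calcium dye loading, compound-evoked calcium rise over 180 s flagged agonists.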
# * hit, by the source's call; . = no result shown. Rule as the data show it, unless noted: active = activation above about 30%; inactive = the rest.
SMILES,D1 potentiator,D1 antag,TRHR PAM,TRHR agonist,D1 agonist
Cc1ccc(-c2noc(CCCC(=O)Nc3cccnc3)n2)cc1,-2.7,-33.6*,-12.2,-0.6,19.8
Cc1ccccc1C1CC(c2ccccc2)Nc2ncnn21 (stereo not given),.,7.9,12.1,-0.7,5.4
CCOC(=O)C1=C(C)N(c2ccc(Cl)cc2)C(=O)NC1c1cccc([N+](=O)[O-])c1 (stereo not given),0.7,0.5,-3.6,-1.2,-0.3
COC(=O)c1cc(=O)n(CCc2ccccc2)c(=Nc2ccc(F)cc2)s1,3.9,-16.3,9.9,1.6,0.1
Cc1ccc(CSC2=Nc3ccccc3C3=NC(CCC(=O)NCCc4ccccc4)C(=O)N23)cc1 (stereo not given),1.4,27.0,-2.7,0.0,1.5
C/C(=N\NC(=O)c1c[nH]c2ccccc12)c1ccc(C)o1,-4.8,-66.1*,2.3,0.5,0.4
Cn1c(=O)c2c(-c3ccccc3Br)n(C(C)(C)C)cc2n(C)c1=O,-0.7,-28.4,-0.5,-2.8,1.5
COc1ccc(C2(O)CCN(CC(=O)Nc3nccs3)CC2)c(OC)c1,-19.6,-30.5*,4.2,-0.1,1.8
CCc1ccc(N(C(=O)c2snc(C(N)=O)c2N)C(C(=O)NCC2CCCO2)c2cccs2)cc1 (stereo not given),-1.4,24.5,-4.6,-0.4,-1.3
COc1cccc(NC(=O)CN(c2ccc([N+](=O)[O-])cc2)S(=O)(=O)c2ccccc2)c1,-5.7,3.5,-4.5,-1.0,5.8
COc1ccc(NC(=O)c2c(NC(=O)COc3ccccc3)sc3c2CCCCC3)cc1,3.2,-36.8*,-5.8,0.1,-1.0
COc1ccc(C2(C)NC(=O)N(CC3CCCCC3)C2=O)cc1 (stereo not given),-5.0,-52.2*,-5.0,0.0,12.0
O=C(C1CCN(S(=O)(=O)c2ccccc2)CC1)N1CCc2ccccc21,-2.4,7.6,59.7*,247.1*,332.6*
CCc1nnc(SCC(=O)N(C)c2ccccc2)c2cc3sccc3n12,-3.5,-0.4,-1.9,-0.6,1.5
O=C(Nc1ccc(Br)cc1)c1ccc(N2C(=O)C3CCCCC3C2=O)cc1 (stereo not given),-6.1,-36.6*,2.5,1.3,3.9
COC(=O)C1=C(C)NC(=O)NC1c1c(O)ccc2ccccc12 (stereo not given),-1.4,8.5,35.3*,0.2,0.7
COc1ccc(Nc2c3c(nc4ccc(NC(=O)c5cc(Cl)ccc5OC)cc24)CCCC3)cc1OC,0.3,-6.1,0.8,0.0,1.1
O=[N+]([O-])c1nn(-c2ccc(Cl)cc2)n(O)c1=NCc1ccncc1,-4.5,-42.2*,-5.8,-1.6,5.3
COCCCn1c(=O)c2sccc2n(Cc2cccc(F)c2)c1=O,-3.2,-36.3*,-11.5,-0.6,2.7
O=C(CN1C(=O)C2(SCC(=O)N2c2cccc(F)c2)c2ccccc21)NCCc1ccccc1 (stereo not given),-2.2,18.6,5.7,-1.5,0.5
CCc1ccc(S(=O)(=O)Nc2ccccn2)cc1,-2.8,-11.6,1.4,-0.4,3.6
COc1ccc(NC(=O)c2csnn2)cc1Cl,-0.9,-4.1,-8.0,0.0,-0.4
COc1ccc2c(c1)c1c(c(=O)n(-c3ccc(C)cc3)c(=O)n1CC(=O)N1CCCC1)n2C,-1.1,6.8,-0.5,-0.1,-1.7
Cc1cc(CSc2ccccc2)ccc1NC(=O)c1ccc(CN2CCOCC2)cc1,0.8,-31.4*,-5.7,1.8,29.6
O=S(=O)(c1ccc(Cl)cc1)c1nc(-c2ccco2)oc1SCc1ccc(F)cc1,1.9,-20.6,1.4,1.6,15.8
SMILES,D1 potentiator,D1 antag,TRHR PAM,TRHR agonist,D1 agonist
CCCOc1ccc(C(=O)Nc2ccc(Cl)c(-c3nc4ncccc4o3)c2)cc1,-2.0,-16.6,2.5,1.2,3.5
O=C(CSCc1ccccc1)N/N=C/c1cc2c(cc1Br)OCO2,4.2,-12.2,-12.4,-2.0,8.6
Cn1nnnc1SCCCNCc1ccccc1OCc1ccc(Cl)cc1,-0.1,-38.8*,-8.7,1.7,75.1*
Cc1cc(/C=N/NC(=O)c2cccs2)c(C)n1-c1ccccc1,-3.1,-39.0*,-3.3,-0.2,1.2
CC1Sc2ccc(S(=O)(=O)CCC(=O)N3CCN(c4cccc(Cl)c4)CC3)cc2NC1=O (stereo not given),4.8,-42.1*,0.4,-0.5,9.7
CCOCCCNC(=O)C1CCN(C(=O)c2cc3sccc3n2C)CC1,-6.2,-83.6*,3.8,0.1,-1.0
Fc1ccc(Nc2c3c(nc4ccccc24)CCC3)cc1,-13.0,-40.9*,2.2,-0.4,13.7
COC(=O)c1ccccc1NS(=O)(=O)c1ccc(F)cc1,-1.7,-35.8*,-5.7,0.0,-1.0
Cc1ccc(C)c(S(=O)(=O)NCc2ccc(C(=O)N3CCCCCC3)cc2)c1,-9.8,-31.9*,-10.5,0.2,13.1
COc1ccc(NC(=O)COC(=O)c2ncc(Cl)c(Cl)c2Cl)c(OC)c1,-2.1,-41.1*,2.0,0.0,0.4
CCN1CCN(Cc2c(O)ccc3c2O/C(=C\c2ccccc2)C3=O)CC1,-5.7,-22.2,3.3,9.6,51.5*
COc1ccc(CCNC(=O)c2cc(-c3cc(Cl)ccc3O)n[nH]2)cc1OC,-7.2,-32.4*,-1.2,0.6,7.2
Cc1ccccc1NC(=O)CN1CCN(C)CC1,-0.2,16.0,14.6,-1.3,10.3
Cc1c2cnn(-c3ccccc3)c(=O)c2c(C)n1CCCC(=O)Nc1cc(F)ccc1F,-0.3,16.2,2.1,-1.6,-0.1
COc1ccc(-c2cc(C(=O)N3CC4(C)CC3CC(C)(C)C4)no2)cc1 (stereo not given),-6.8,-32.7*,2.3,0.7,0.8
CCN(CC(=O)Nc1c(F)cccc1F)C(=O)CNC(=O)c1ccc2c(c1)OCO2,-4.0,-32.5*,8.1,0.4,4.3
COC(=O)C1CCN(C(c2cc(OC)c(OC)c(OC)c2)c2sc3nc(C)nn3c2O)CC1 (stereo not given),-10.3,3.3,31.0*,-0.4,0.2
CN(C)c1nc(NCc2ccccc2)nc(SCC(=O)Nc2ccc(Cl)c(Cl)c2)n1,2.4,8.1,-4.3,1.4,6.4
c1ccc(-c2cnc(-c3ccccc3)nc2)cc1,7.2,0.7,0.9,1.2,-0.4
CCOC(=O)c1ccc(NC(=O)c2n[nH]c(=O)c3ccccc23)cc1,0.5,-7.2,14.1,0.0,2.8

# Screening results deposited in PubChem BioAssay by National Center for Advancing Translational Sciences (NCATS).
